The record followed here is PubChem BioAssay (Tox21).

Assay [1] can be described thus: cAMP Responsive Elements (CRE) small molecule antagonists, cell-based qHTS assay: qHTS cell viability counter screen (AID 2060913). Further: nearly all actives have a fitted effect of over 40% in size. The settings on record: CRE-bla HEK293T viability, CellTiter-Glo luminescence, 5 h; series mostly up to 92.4 µM. Put shortly: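 Cytotoxicity counter screen multiplexed with the CRE-bla antagonist read: HEK293T cells in DMEM with dialyzed FBS and 25 mM HEPES were treated 3 hrs under 0.25 uM final NKH477, then viability measured by CellTiter-Glo luminescence.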

Assay [2] can be described thus: cAMP Responsive Elements (CRE) small molecule agonists, cell-based qHTS assay: qHTS cell viability counter screen (AID 2060914). Further: nearly all actives have a fitted effect of over 50% in size. The settings on record: CRE-bla HEK293T viability, CellTiter-Glo luminescence, 5 h; series mostly up to 92.4 µM. The essentials: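 Cytotoxicity was measured as ATP luminescence (CellTiter-Glo, 30 min at room temperature) in the same wells as the CRE-bla FRET read-out. HEK293T CRE-bla cells had 3 h compound exposure at 37C/5% CO2.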

Inconclusive results are not listed. Where a call stands in place of a potency, no number is given. Activity calls are given as the source filed them. The call rests on the fitted dose curve; in most records, active means well fitted cell-killing curve with a large enough effect in the repeat runs; inconclusive means weak or mixed curves, or effect the other way; inactive means flat fitted curve, though single readings scatter.

As for `CN1C(=O)CC(C)(c2ccccc2)C1=O` (stereo not given), the Potency result in assay [1] and in assay [2] was “inactive” in each case.
As for `C[C@H]1O[C@H](O[C@H]2[C@H](O)[C@@H](O)[C@@H](O[C@H]3[C@H](O)[C@@H](O)[C@H](O)O[C@@H]3CO)O[C@@H]2CO)[C@H](O)[C@@H](O)[C@@H]1N[C@H]1C=C(CO)[C@@H](O)[C@H](O)[C@H]1O`, the Potency result in assay [1] and in assay [2] was “inactive” throughout.
As to `CN1CCN(N)CC1`, the Potency entry in assay [1] and in assay [2] was “inactive” in each case.
`O=C(O)CC(=O)C(=O)O`: the Potency entry in assay [1] and in assay [2] was “inactive” each time.
As to `C=C[C@H]1CN2CC[C@H]1C[C@@H]2[C@@H](O)c1ccnc2ccc(OC)cc12`, the Potency result in assay [1] and in assay [2] was “inactive” each time.
